Among all 310,000 compounds or so, about 2,200 (0.71%) showed an effect of 50% or more. The effect is printed as a negative number. The sample holds strong results, similar compounds and a random draw of the others, so the mix is not that of the screen.
biological target: human ether-à-go-go-related gene (hERG) potassium channel (human, UniProt Q12809); experiment: primary screen, population patch clamp on CHO cells stably expressing hERG; higher = less effect of the substance
Sequence (Q12809 whole entry, looked up): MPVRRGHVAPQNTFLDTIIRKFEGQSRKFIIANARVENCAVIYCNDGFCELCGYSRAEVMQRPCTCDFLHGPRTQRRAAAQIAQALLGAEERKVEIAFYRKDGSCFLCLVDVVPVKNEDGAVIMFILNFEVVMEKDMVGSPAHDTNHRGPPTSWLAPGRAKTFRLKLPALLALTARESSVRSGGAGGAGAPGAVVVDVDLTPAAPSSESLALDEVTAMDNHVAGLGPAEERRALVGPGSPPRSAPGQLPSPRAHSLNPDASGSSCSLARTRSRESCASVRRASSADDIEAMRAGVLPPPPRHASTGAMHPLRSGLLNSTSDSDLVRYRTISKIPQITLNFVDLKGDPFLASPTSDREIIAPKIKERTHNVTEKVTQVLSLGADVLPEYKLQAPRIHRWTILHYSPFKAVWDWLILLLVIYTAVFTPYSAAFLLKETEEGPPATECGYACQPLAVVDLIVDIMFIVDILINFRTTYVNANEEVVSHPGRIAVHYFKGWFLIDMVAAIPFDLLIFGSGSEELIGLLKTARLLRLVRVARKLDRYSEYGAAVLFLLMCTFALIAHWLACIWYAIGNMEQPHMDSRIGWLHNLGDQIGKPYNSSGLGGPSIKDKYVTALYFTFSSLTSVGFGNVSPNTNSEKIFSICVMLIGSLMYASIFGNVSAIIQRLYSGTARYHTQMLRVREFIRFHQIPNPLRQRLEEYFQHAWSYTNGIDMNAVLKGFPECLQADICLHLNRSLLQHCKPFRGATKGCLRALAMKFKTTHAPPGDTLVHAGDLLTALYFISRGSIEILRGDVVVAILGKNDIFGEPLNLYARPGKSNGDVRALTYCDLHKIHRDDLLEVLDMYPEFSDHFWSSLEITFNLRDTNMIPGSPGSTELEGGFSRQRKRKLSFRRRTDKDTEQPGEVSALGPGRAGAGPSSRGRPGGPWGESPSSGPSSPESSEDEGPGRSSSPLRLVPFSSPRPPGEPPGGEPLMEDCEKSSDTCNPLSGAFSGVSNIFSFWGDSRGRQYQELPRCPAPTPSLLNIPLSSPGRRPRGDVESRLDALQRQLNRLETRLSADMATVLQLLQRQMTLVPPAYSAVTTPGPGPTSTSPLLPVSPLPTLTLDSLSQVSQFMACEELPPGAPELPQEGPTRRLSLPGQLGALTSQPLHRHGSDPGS

Which “hERG current change (%, negative = inhibition) at 1uM” value does the source give for `CC1CC(C)CN(CCCNC(=O)C2CCN(c3ncnc4c3sc3cccc(F)c34)CC2)C1` (centres unmarked) here?
The value was -14.9%.

`CCC(=O)N1CCN(c2ccccc2NC(=O)c2ccc(-c3cccc([N+](=O)[O-])c3)o2)CC1` was tested. Which “hERG current change (%, negative = inhibition) at 1uM” value did it give?
The value was -3.2%.

How did the “hERG current change (%, negative = inhibition) at 1uM” value turn out when `CN1CCC(=NNC(=O)c2ccc(N(Cc3ccccc3Cl)S(C)(=O)=O)cc2)CC1` was run?
The value was 6.54%.

`COc1cc(C(=O)Nc2ccc(C)cc2)c2ccccc2n1` was tested. Which “hERG current change (%, negative = inhibition) at 1uM” value did it give?
Its value is 7.49%.

How did the “hERG current change (%, negative = inhibition) at 1uM” value turn out when `CCOc1ccc(CN2CCN(Cc3cccc4nonc34)CC2CCO)cc1` (centres unmarked) was run?
The value was -84.6%.

Which “hERG current change (%, negative = inhibition) at 1uM” value does the source give for `COCC(C)N1CCC(n2nccc2NC(=O)c2ccccc2Cl)CC1` (centres unmarked) here?
The value was -1.49%.

`Br.Cc1ccc(C)c(C(=O)CN2C3=NCCCN3c3ccccc32)c1` was tested. Which “hERG current change (%, negative = inhibition) at 1uM” value did it give?
The value was -43%.

For `CCN1CCN(CCCOc2ccccc2-c2ccccc2)CC1.O=C(O)C(=O)O`, which “hERG current change (%, negative = inhibition) at 1uM” value is on record?
Its value is -16.6%.

Which “hERG current change (%, negative = inhibition) at 1uM” value does the source give for `Cc1oc(-c2ccoc2)nc1CN(CC1CCC(=O)N1)C(C)C` (centres unmarked) here?
The value was 11.6%.

Which “hERG current change (%, negative = inhibition) at 1uM” value does the source give for `O=C(O)C1=C(OCc2ccc(F)c(F)c2)C(=O)NCC1` here?
Its value is 13.4%.

With `OC(COC(c1ccccc1)c1ccccc1)CN1CCCCC1` (centres unmarked) as the compound, how does the “hERG current change (%, negative = inhibition) at 1uM” value read?
The value was -18.5%.

How did the “hERG current change (%, negative = inhibition) at 1uM” value turn out when `O=C(CSc1ccc(Cl)cc1)Nc1nnc(-c2ccco2)o1` was run?
Its value is -1.41%.

With `CCNC1=C(Cl)C(=O)c2ccccc2C1=O` as the compound, how does the “hERG current change (%, negative = inhibition) at 1uM” value read?
The value was 14.3%.

With `O=C(CC1NCCc2ccccc21)Nc1ccccc1` (centres unmarked) as the compound, how does the “hERG current change (%, negative = inhibition) at 1uM” value read?
The value was 4.29%.

With `OCCC1CN(Cc2cccn2-c2ccccn2)CCN1C1CCCC1` (centres unmarked) as the compound, how does the “hERG current change (%, negative = inhibition) at 1uM” value read?
Its value is 3.68%.

How did the “hERG current change (%, negative = inhibition) at 1uM” value turn out when `c1ccc2c(c1)CCCn1nnnc1-2` was run?
Its value is 6.71%.

For `CC(C)(CN=C1NS(=O)(=O)c2ccccc21)CNC(=O)CN1C(=O)c2ccccc2C1=O`, which “hERG current change (%, negative = inhibition) at 1uM” value is on record?
The value was -1.01%.

Which “hERG current change (%, negative = inhibition) at 1uM” value does the source give for `O=C(Cc1ccc(Cl)cc1)NCC(=O)N1CCCCCC1` here?
The value was 4.89%.

`C=C1CC(C)OC(c2ccccc2OCC(O)CN2CCCCC2)C1` (centres unmarked) was tested. Which “hERG current change (%, negative = inhibition) at 1uM” value did it give?
Its value is -63.3%.

`O=C(c1ccc2c(c1)OCO2)C1CCCN(Cc2ccccc2OC(F)F)C1` (centres unmarked) was tested. Which “hERG current change (%, negative = inhibition) at 1uM” value did it give?
Its value is -16.9%.

With `Cc1ccc(NC(=O)CSCC(=O)NCc2cccc(C(F)(F)F)c2)cc1` as the compound, how does the “hERG current change (%, negative = inhibition) at 1uM” value read?
The value was 6.6%.

For `CC1(c2nnc(-c3cccc(Cl)c3)o2)CC(c2ccccc2F)=NO1` (centres unmarked), which “hERG current change (%, negative = inhibition) at 1uM” value is on record?
Its value is 8.2%.

With `CCCNC(=O)c1ccc(N2CC3CC(C2)c2cccc(=O)n2C3)c(NC(=O)Nc2ccc(CC)cc2)c1` (centres unmarked) as the compound, how does the “hERG current change (%, negative = inhibition) at 1uM” value read?
The value was -56.1%.

How did the “hERG current change (%, negative = inhibition) at 1uM” value turn out when `Cn1c(CCN2CCCC2)nc2cc(NS(=O)(=O)c3ccccc3)ccc21` was run?
Its value is 6.41%.

With `Cc1cccc(OCC(=O)Nc2ccc(S(=O)(=O)Nc3ccccn3)cc2)c1` as the compound, how does the “hERG current change (%, negative = inhibition) at 1uM” value read?
The value was 17.3%.

With `Cc1ccc(-n2cc(CN3CCC(CO)(Cc4ccccc4)CC3)cn2)cc1` as the compound, how does the “hERG current change (%, negative = inhibition) at 1uM” value read?
Its value is -22%.

How did the “hERG current change (%, negative = inhibition) at 1uM” value turn out when `O=C(NCc1ccco1)c1scc2c1OCCO2` was run?
Its value is 6.64%.

With `CC1(C)CC(=O)C2=C(C1)NC(=S)C(C#N)C21CCCCC1` (centres unmarked) as the compound, how does the “hERG current change (%, negative = inhibition) at 1uM” value read?
Its value is 10.1%.

`Cl.OC(CN1C2=NCCCN2c2ccccc21)c1ccc2c(c1)OCO2` (centres unmarked) was tested. Which “hERG current change (%, negative = inhibition) at 1uM” value did it give?
Its value is -68.6%.

With `CC(C)C(NC(=O)c1c(F)cccc1F)C(=O)NCC(c1ccccc1)N(C)C` (centres unmarked) as the compound, how does the “hERG current change (%, negative = inhibition) at 1uM” value read?
Its value is 7.89%.

For `O=C(c1ccc(F)cc1)N1CCN(C(=O)c2ccc([N+](=O)[O-])cc2)CC1`, which “hERG current change (%, negative = inhibition) at 1uM” value is on record?
The value was -13.7%.

For `CCCCN(C)C(=O)c1nc2ccccn2c1CN1CCN(c2ncccn2)CC1`, which “hERG current change (%, negative = inhibition) at 1uM” value is on record?
The value was 6.17%.

Which “hERG current change (%, negative = inhibition) at 1uM” value does the source give for `O=C(NN1C(=O)c2ccccc2NC1c1ccc([N+](=O)[O-])o1)c1ccc(Br)cc1` (centres unmarked) here?
Its value is -27.2%.

How did the “hERG current change (%, negative = inhibition) at 1uM” value turn out when `CN1C2C=C(N(C(=O)c3ccc(Cl)cc3)c3ccccc3)CC1CC2.Cl` (centres unmarked) was run?
The value was -69.8%.

With `CCOc1ccc(NC(=O)CN(c2ccc(OC)cc2)S(C)(=O)=O)cc1` as the compound, how does the “hERG current change (%, negative = inhibition) at 1uM” value read?
Its value is 8.87%.

`CCCCCCn1c(SCC(C)C)nc2c1c(=O)[nH]c(=O)n2C` was tested. Which “hERG current change (%, negative = inhibition) at 1uM” value did it give?
The value was 10.1%.

For `CC(O)[C@H]1CNCCN1CCc1cccc2ccccc12` (some centres unmarked), which “hERG current change (%, negative = inhibition) at 1uM” value is on record?
Its value is 5.81%.

Which “hERG current change (%, negative = inhibition) at 1uM” value does the source give for `CC(COc1ccccc1)N1CCC(CO)(Cc2ccccc2)CC1` (centres unmarked) here?
Its value is -13.3%.

For `COc1ccc(OC)c(NC(=O)CSc2nc(=O)n(Cc3ccccn3)c3c2CCC3)c1`, which “hERG current change (%, negative = inhibition) at 1uM” value is on record?
Its value is -2.43%.

For `CC(NC(=O)c1cccnc1)C(c1cccs1)N1CCN(C)CC1` (centres unmarked), which “hERG current change (%, negative = inhibition) at 1uM” value is on record?
Its value is 8.63%.

For `CCOc1ccc(NC(=O)CN(C)C(=O)c2ccc(COc3ccccc3)cc2)cc1OCC`, which “hERG current change (%, negative = inhibition) at 1uM” value is on record?
The value was 4.94%.

With `Cn1c(=O)c2c(nc(SCCN3CCCCC3)n2Cc2ccccc2)n(C)c1=O` as the compound, how does the “hERG current change (%, negative = inhibition) at 1uM” value read?
The value was -66%.

`Cc1ccc(OCC(=O)N2CCC3(CC2)CC(=O)c2ccccc2O3)cc1` was tested. Which “hERG current change (%, negative = inhibition) at 1uM” value did it give?
Its value is -49%.

Which “hERG current change (%, negative = inhibition) at 1uM” value does the source give for `NC(=O)COC(=O)c1ccc(Oc2ccccc2)cc1` here?
The value was 4.12%.

Which “hERG current change (%, negative = inhibition) at 1uM” value does the source give for `O=C1C2CCCN2C(=O)N1CCCN1CCN(c2ccc([N+](=O)[O-])cc2)CC1` (centres unmarked) here?
The value was -63.3%.

With `CCN1CCN(c2ccc(S(=O)(=O)N3CCOCC3)cc2NC(=O)/C=C/c2ccc([N+](=O)[O-])cc2)CC1` as the compound, how does the “hERG current change (%, negative = inhibition) at 1uM” value read?
The value was -50.5%.

With `O=C(C1CCCN1S(=O)(=O)c1cccc2nsnc12)N1CCN(c2ccc(F)cc2)CC1` (centres unmarked) as the compound, how does the “hERG current change (%, negative = inhibition) at 1uM” value read?
The value was -54.1%.

For `OC(COCc1ccc(Cl)cc1)CN1CCN(CC(O)COCc2ccc(Cl)cc2)CC1` (centres unmarked), which “hERG current change (%, negative = inhibition) at 1uM” value is on record?
The value was -67.5%.

Which “hERG current change (%, negative = inhibition) at 1uM” value does the source give for `COc1ccc2c(c1)C=C(C(=O)OCc1cccnc1)CO2` here?
The value was 10.4%.

How did the “hERG current change (%, negative = inhibition) at 1uM” value turn out when `CC1(C)Cc2c(cnn2-c2ccccc2)C(NC(=O)CCc2ccc(=O)[nH]n2)C1` (centres unmarked) was run?
The value was 8.83%.

Which “hERG current change (%, negative = inhibition) at 1uM” value does the source give for `Cc1nn(CC(=O)c2cccc(Cl)c2)c(C)c1[N+](=O)[O-]` here?
Its value is 6.41%.

`Cc1c(NC(=O)c2ccc(S(=O)(=O)N3CCOCC3)cc2)cccc1[N+](=O)[O-]` was tested. Which “hERG current change (%, negative = inhibition) at 1uM” value did it give?
The value was 7.56%.

With `COc1cc(CNCCc2ccccc2)ccc1OCc1ccc(Cl)nc1.Cl` as the compound, how does the “hERG current change (%, negative = inhibition) at 1uM” value read?
The value was -0.117%.

How did the “hERG current change (%, negative = inhibition) at 1uM” value turn out when `COCCCNC(=O)C(=O)Nc1cc2c3c(c1)CCN3C(=O)CC2` was run?
The value was 21.5%.

For `Cc1ccc(NC(=S)NNC(=O)Cn2nc(C(F)F)cc2C(F)F)cc1`, which “hERG current change (%, negative = inhibition) at 1uM” value is on record?
The value was 13.6%.

`O=C(COC(=O)CCc1ccccc1)NCc1ccccc1` was tested. Which “hERG current change (%, negative = inhibition) at 1uM” value did it give?
Its value is 12.3%.

Reference: PMC4336329 (PLoS ONE, 2015)
